# In PubChem BioAssay:
# Inconclusive results are not listed. Active and inactive are the calls of the source. Unless noted, no cut-off is given here; in the data, nearly all actives have AC50 up to about 26 µM.
# Columns and labels:
# [1] = viability loss in pontine glioma line – cell-based, SU-DIPG-XVII, MIPE5.0, CellTiter-Glo, qHTS, dose response (AID 1347060); conditions: CellTiter-Glo ATP luminescence;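 for AC50: cells exposed to compound for 48 hours before viability readout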
# [2] = viability loss in pontine glioma line – cell-based, SU-DIPG-XIII, MIPE5.0, CellTiter-Glo, qHTS, dose response (AID 1347064; cut-off not given, nearly all actives have AC50 up to about 23 µM;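 for AC50: cells exposed to compound for 48 hours before the viability read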); conditions: CellTiter-Glo ATP luminescence
# [3] = viability loss in pontine glioma line – cell-based, SU-DIPG-XXV, MIPE5.0, CellTiter-Glo, qHTS, dose response (AID 1347065); conditions: CellTiter-Glo ATP luminescence;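 note: cells exposed to compound for 48 hours before ATP readout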
# [4] = JHH-DIPG-1 glioma cell viability, MIPE5.0 library, CellTiter-Glo luminescence, qHTS (AID 1347067); conditions: JHH-DIPG-1 glioma viability, CellTiter-Glo ATP luminescence;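 note: cells exposed to compound for 48 hours before readout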
# [5] = growth inhibition of DIPG cells – cell-based, MIPE5.0 library, qHTS (AID 1347068; cut-off not given, nearly all actives have IC50 up to about 30 µM;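 for IC50: cells exposed to compound for 48 hours before viability readout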); conditions: SU-DIPG-XXV viability
# [6] = growth inhibition, single agent or in combination, cell-based, chromothripsis tumors, cisplatin or BGB combos (AID 1671449; in the data active = inhibition above about 80%;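 note: cells exposed for 96 hours; 0% = vehicle DMSO and 100% = killing by high DMSO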); conditions: LFS_MB_P medulloblastoma cells
# [7] = growth inhibition, single agent and combos, cell-based, chromothripsis tumors, cisplatin or BGB combos (AID 1671450; in the data active = inhibition above about 80%;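 note: cells exposed to compound for four days; 0% = vehicle DMSO and 100% = cell killing by high DMSO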); conditions: HDN33 neuroblastoma cells, stronger effect = higher value
# [8] = growth inhibition, single agents and combos, ICB984, cell-based, cisplatin or BGB combos, synergistic combos for chromothripsis tumors (AID 1671451; call rule not given here;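 note: cells exposed for 96 hours before readout; 0% = vehicle DMSO and 100% = killing by high DMSO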); conditions: ICB984 medulloblastoma cells, drug combinations, stronger effect = higher value
# [9] = growth inhibition, single agents and combos, LFS_MB_1R, cell-based, cisplatin or BGB combos, synergistic combos for chromothripsis tumors (AID 1671452; in the data active = inhibition above about 80%;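 note: cells exposed for 96 hours before readout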); conditions: LFS_MB_1R medulloblastoma cells, stronger effect = higher value
# [10] = growth inhibition, single agents and combos, HTB85, cell-based, BGB or cisplatin IC20 combos, synergistic combos for chromothripsis tumors (AID 1671453; in the data active = inhibition above about 80%;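 note: cells exposed for 96 hours before readout; 0% = vehicle DMSO and 100% = high DMSO killing control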); conditions: HTB85 osteosarcoma cells, drug combinations, stronger effect = higher value
# [11] = growth inhibition, single agents and combos, CRL2098, cell-based, BGB or cisplatin IC20 combos, synergistic combos for chromothripsis tumors (AID 1671454; in the data active = inhibition above about 80%;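 note: cells exposed for 96 h before readout; 0% = vehicle DMSO and 100% = killing by high DMSO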); conditions: CRL2098 osteosarcoma cells, drug combinations, stronger effect = higher value
# [12] = growth inhibition, single agents and combos, HD-MB03, cell-based, BGB or cisplatin IC20 combos, synergistic combos for chromothripsis tumors (AID 1671455; in the data active = inhibition above about 83%;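 note: 0% = vehicle DMSO and 100% = high DMSO as cytotoxic control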); conditions: HD-MB03 medulloblastoma cells, stronger effect = higher value
# [13] = growth inhibition, single agents and combos, UWB1.289, cell-based, BGB or cisplatin combos, synergistic combos for chromothripsis tumors (AID 1671456; in the data active = inhibition above about 80%;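 note: cells exposed to compound for four days; 0% = vehicle DMSO and 100% = killing by high DMSO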); conditions: UWB1.289 ovarian carcinoma cells, stronger effect = higher value
# [14] = growth inhibition, MDA-MB-436, cell-based, BGB or cisplatin combos, synergistic combos for chromothripsis tumors (AID 1671458; call rule not given here;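 note: cells exposed for 96 hours; 0% = vehicle DMSO and 100% = killing by high DMSO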); conditions: MDA-MB-436 breast carcinoma growth inhibition, drug combinations, stronger effect = higher value
# [15] = BT084 cell growth, single and combined drugs, ICGC_MB145, cisplatin and BGB IC40 combos (AID 1671461; in the data active = inhibition above about 80%;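 note: cells exposed to drugs for 96 hours; 0% = vehicle DMSO and 100% = high DMSO full killing control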); conditions: BT084 medulloblastoma cells, drug combinations, stronger effect = higher value
# [16] = RCMB18 cell growth, single agent and combined, cisplatin and BGB IC40 combos (AID 1671462; in the data active = inhibition above about 80%;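 note: cells exposed to compound for four days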); conditions: RCMB18 medulloblastoma cells, stronger effect = higher value
# [17] = CRL1545 cell growth, single agent and combined, cisplatin and BGB IC20 combos (AID 1671464; in the data active = inhibition above about 80%;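 note: cells exposed to compound for 96 hours before readout; 0% = vehicle DMSO and 100% = high DMSO killing control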); conditions: CRL1545 osteosarcoma cells, stronger effect = higher value
# [18] = viability loss with induced miR-34 in A549 – imaging, A549 dox-inducible miR-34, nuclei and caspase counts, primary screen (AID 1347080;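 active = compounds whose cell count with miR-34 switched on is under 0.7 times the count with it off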); conditions: A549 miR-34 inducible, Hoechst nuclei count, 48 h
# [19] = MELAS cybrid and Rieske KO viability enhancers – cell-based, MELAS cybrids, Rieske KO mouse fibroblasts, CellTiter-Glo, primary screen (AID 1508586;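 active = mean z-score across replicates of 1.96 or higher in either the MELAS or the Rieske mutant cell line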;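 note: z relative to plate mean and SD of compound and empty wells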); conditions: low glucose
# [20] = measured here: combination with BGB IC40, at 0.05 µM
# [21] = measured here: with BGB IC20 combination, at 0.5 µM
# [22] = measured here: with cisplatin IC20 combination, at 0.5 µM
# [23] = measured here: combination with cisplatin, at 0.5 µM
# [24] = stronger effect = lower value, cell number ratio, induced over uninduced
# [25] = measured here: relative caspase fold change +Dox/-Dox
# [26] = measured here: total cells with miR-34 induction, stronger effect = lower value
# [27] = measured here: total cells without miR-34 induction
# [28] = MELAS cybrid survival, CellTiter-Glo 48 h, stronger effect = higher value
# [29] = Rieske KO mouse fibroblast survival, CellTiter-Glo 72 h
smiles,measurement,setting,value
NC1CCC(N[C@@H]2C[C@H]2c2ccccc2)CC1 (stereo not given in full),outcome,[1],inactive
same,outcome,[2],inactive
same,outcome,[3],inactive
same,outcome,[4],inactive
same,outcome,[5],inactive
same,inhibition,"[6]; at 0.5 µM, stronger effect = higher value",20.5% (inactive)
same,inhibition,"[6]; measured here: combination with BGB IC20, at 0.005 µM",-7.63%
same,inhibition,"[6]; measured here: combination with BGB IC40, at 0.005 µM",-36.6%
same,inhibition,[6]; [20],-4.73%
same,inhibition,"[6]; measured here: combination with cisplatin, at 0.5 µM, stronger effect = higher value",61.5%
same,inhibition,"[6]; measured here: combination with cisplatin, at 5 µM, stronger effect = higher value",-33.8%
same,inhibition,"[7]; BGB combo, at 5 µM",-29.3%
same,inhibition,[7]; at 0.5 µM,-3.39% (inactive)
same,inhibition,"[7]; cisplatin combo, at 5 µM",-5%
same,inhibition,[7]; [21],-15.4%
same,inhibition,[7]; [22],-4.58%
same,inhibition,"[7]; single agent, at 5 µM",-15%
same,inhibition,"[8]; BGB IC20 combo, at 0.005 µM",1.45%
same,inhibition,"[8]; BGB IC40 combo, at 0.005 µM",-40%
same,inhibition,"[8]; BGB IC40 combo, at 0.05 µM",-44.5%
same,inhibition,[8]; at 0.5 µM,-31.6% (inactive)
same,inhibition,"[8]; cisplatin combo, at 0.05 µM",-50.3%
same,inhibition,"[8]; cisplatin combo, at 0.5 µM",-54.9%
same,inhibition,"[8]; cisplatin combo, at 5 µM",-29.9%
same,inhibition,"[8]; measured here: 5 uM single agent, at 5 µM",-0.182%
same,inhibition,[9]; at 0.5 µM,-25.6% (inactive)
same,inhibition,[9]; [20],-43.6%
same,inhibition,[9]; [23],-41.7%
same,inhibition,"[9]; measured here: combination with cisplatin, at 5 µM",-14.7%
same,inhibition,[10]; at 0.5 µM,0.26% (inactive)
same,inhibition,"[10]; measured here: with BGB IC20, at 0.5 µM",13%
same,inhibition,"[10]; measured here: with BGB IC20, at 5 µM",4.36%
same,inhibition,"[10]; measured here: with cisplatin IC20, at 0.5 µM",-8.09%
same,inhibition,"[10]; measured here: with cisplatin IC20, at 5 µM",0.769%
same,inhibition,"[10]; single agent, at 5 µM",26.6%
same,inhibition,[11]; at 0.5 µM,-30% (inactive)
same,inhibition,"[11]; measured here: combination with BGB at IC20, at 0.5 µM",8.8%
same,inhibition,"[11]; measured here: combination with cisplatin at IC20, at 0.5 µM",-54.3%
same,inhibition,[12]; at 0.5 µM,-7.1% (inactive)
same,inhibition,"[12]; measured here: combo with BGB at IC20, at 0.5 µM",-21.2%
same,inhibition,"[12]; measured here: combo with cisplatin at IC20, at 0.5 µM",17.1%
same,inhibition,[13]; at 0.5 µM,-1.76% (inactive)
same,inhibition,"[13]; measured here: inhibition with BGB combination, at 0.05 µM",-8.52%
same,inhibition,"[13]; measured here: inhibition with cisplatin combination, at 0.05 µM",-20.9%
same,inhibition,[14]; at 0.5 µM,-9.19% (inactive)
same,inhibition,"[14]; measured here: BGB combination, at 0.5 µM",-1.28%
same,inhibition,"[14]; measured here: BGB combination, at 5 µM",-16.2%
same,inhibition,"[14]; measured here: cisplatin combination, at 0.5 µM",-20.5%
same,inhibition,"[14]; measured here: cisplatin combination, at 5 µM",-12.9%
same,inhibition,[15]; at 0.5 µM,-8.52% (inactive)
same,inhibition,"[15]; cisplatin combination, at 0.5 µM",-9.89%
same,inhibition,"[15]; cisplatin combination, at 5 µM",-5.53%
same,inhibition,"[15]; measured here: BGB IC40 combination 0.05 uM, at 0.05 µM",65.9%
same,inhibition,"[15]; single agent, at 5 µM",3.43%
same,inhibition,[16]; at 0.5 µM,-11.5% (inactive)
same,inhibition,"[16]; cisplatin combo, at 5 µM",-6.41%
same,inhibition,"[16]; measured here: BGB IC40 combination, at 0.05 µM",-13.6%
same,inhibition,[16]; [23],-9.08%
same,inhibition,"[16]; single agent, at 5 µM",-32.3%
same,inhibition,[17]; at 0.5 µM,-40.7% (inactive)
same,inhibition,[17]; [21],-47.5%
same,inhibition,[17]; [22],-37.3%
same,inhibition,"[17]; single agent, at 0.05 µM",-32.5%
same,inhibition,"[17]; single agent, at 5 µM",-26.5%
CCCc1c(OCCCOc2ccc(OCC(=O)O)cc2)ccc(C(C)=O)c1O,outcome,[1],inactive
same,outcome,[2],inactive
same,outcome,[3],inactive
same,outcome,[4],inactive
same,outcome,[5],inactive
same,fold change,[18]; [24],0.974 (inactive)
same,fold change,[18]; [25],1.33
same,cell count,[18]; [26],9670
same,cell count,[18]; [27],9930
COc1cccc(-c2cc(F)ccc2C2Cc3nc(N)nc(C)c3C(=O)N2)n1 (stereo not given),AC50,[1],0.0295 µM (active)
same,AC50,[2],0.0417 µM (active)
same,AC50,[3],0.0295 µM (active)
same,AC50,[4],0.0372 µM (active)
same,IC50,[5],0.0742 µM (active)
same,fold change,[18]; [24],0.968 (inactive)
same,fold change,[18]; [25],0.335
same,cell count,[18]; [26],2200
same,cell count,[18]; [27],2270
same,z-score,[19]; [28],2.51 (active)
same,z-score,[19]; [29],-1.33
COc1cc(N2CCC(N(C)C)CC2)ccc1Nc1ncc(Cl)c(Nc2ccccc2P(C)(C)=O)n1,AC50,[1],1.05 µM (active)
same,AC50,[2],0.934 µM (active)
same,AC50,[3],0.417 µM (active)
same,AC50,[4],1.66 µM (active)
same,IC50,[5],1.86 µM (active)
same,fold change,[18]; [24],1.01 (inactive)
same,fold change,[18]; [25],0.883
same,cell count,[18]; [26],1590
same,cell count,[18]; [27],1580
same,z-score,[19]; [28],3.7 (active)
same,z-score,[19]; [29],-0.471
